The results in this text go back to PubChem BioAssay (NCI).

Among the test systems are HCT-15 colon; HT29 colon; SNB-75 CNS; SNB-19 CNS; U251 CNS; SK-MEL-5 melanoma; UACC-62 melanoma; LOX IMVI melanoma; SK-MEL-28 melanoma; SK-MEL-2 melanoma; EKVX NSCLC; SN12C renal; UO-31 renal; TK-10 renal; ACHN renal; CAKI-1 renal; A498 renal; CCRF-CEM leukemia; MOLT-4 leukemia; PC-3 prostate.
What all share (test): NCI-60 one-dose screen, 48 h (100 = growth as untreated, 0 = no growth, -100 = all killed)
Common to all, as to conditions: 10 µM unless noted

Structures are written as SMILES. About 83,000 compounds went through this panel and 20% of them were active in at least one assay; those are over-represented in the sample as a whole.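 Percent growth is the endpoint: 0 to 100 indicates growth inhibition (40 means 60% inhibition), 0 means no net growth, and negative values indicate cell death.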 Unmarked numbers belong to inactive results. Activity calls are given as the source filed them. The calls were made as follows: active = growth percent below 10; inactive = the rest.

For `Cc1ccc(OCC(=O)Nc2ccc(Oc3ccccc3)cc2)c([N+](=O)[O-])n1`, the growth with HCT-15 colon is 95.2%; with HT29 colon, 95%; in the experiment on SNB-75 CNS, 78.8%; with SNB-19 CNS it was 58.7%; in the experiment on U251 CNS, 85%; with SK-MEL-5 melanoma, 44.2%. Further, the growth with UACC-62 melanoma is 60.9%; in the experiment with LOX IMVI melanoma, 89.6%; in the experiment on SK-MEL-28 melanoma, 111%; in the experiment on SK-MEL-2 melanoma it was 30.9%; in the experiment with EKVX NSCLC, 89.5%; in the experiment with SN12C renal it was 68.5%. For the same compound, the growth with UO-31 renal was -38.4% (active); in the experiment with TK-10 renal, 92.2%; in the experiment on ACHN renal, 101%; in the experiment on CAKI-1 renal, 84.3%; in the experiment on A498 renal, 107%; in the experiment with CCRF-CEM leukemia it was 88%. Also, the growth in the experiment on MOLT-4 leukemia is 81.8%.
For the compound `Cc1ccc(C(NC(=O)c2ccccc2)c2ccc3cccnc3c2O)cc1` (centres undefined), the growth with HCT-15 colon was 28.9%; in the experiment on HT29 colon it was 22.2%; in the experiment on SNB-75 CNS, 33.3%; with SNB-19 CNS it was 19.9%; in the experiment on PC-3 prostate it was 26.1%; in the experiment with SK-MEL-5 melanoma it was -42.3% (active). The growth in the experiment with UACC-62 melanoma was -8.42% (active); in the experiment on LOX IMVI melanoma, 11.1%; with SK-MEL-28 melanoma, 30.8%; in the experiment on SK-MEL-2 melanoma it was 18.5%; in the experiment with EKVX NSCLC, 17.3%; in the experiment on SN12C renal, 14.1%. For the same compound, the growth is -3.13% (active) with UO-31 renal; 16% in the experiment with TK-10 renal; 8.26% (active) with ACHN renal; 9.05% (active) with CAKI-1 renal; 24.9% in the experiment on A498 renal; 5.39% (active) in the experiment on CCRF-CEM leukemia. Further, in the experiment on MOLT-4 leukemia, the growth is 8.31% (active).
Take `COC(=O)[C@H]1[C@H]2C[C@@H]3c4[nH]c5cc(OC)ccc5c4CCN3C[C@H]2C[C@@H](OC(=O)/C=C/c2cc(OC)c(OC)c(OC)c2)[C@@H]1OC`: the growth was 39.9% with HCT-15 colon; -66.1% (active) with HT29 colon; 47.2% in the experiment on SNB-75 CNS; 49.9% in the experiment with SNB-19 CNS; 17.4% in the experiment on U251 CNS; 44.6% in the experiment with PC-3 prostate. In addition, the growth was 87.4% with UACC-62 melanoma; 26.8% in the experiment with LOX IMVI melanoma; 109% with SK-MEL-28 melanoma; 66.2% in the experiment with SK-MEL-2 melanoma; 90.4% in the experiment with EKVX NSCLC; 63.3% with SN12C renal. The growth in the experiment on UO-31 renal is 69.2%; in the experiment on TK-10 renal it was 46.4%; in the experiment with ACHN renal it was 68.5%; in the experiment with CAKI-1 renal, 30.9%; with A498 renal it was 81.7%; with CCRF-CEM leukemia it was 5.36% (active). Moreover, in the experiment on MOLT-4 leukemia, the growth is 8.49% (active).
In the case of `Fc1ccccc1C1c2ccccc2-c2nccn21` (centres undefined), the growth is 99.2% in the experiment on HCT-15 colon; 100% in the experiment with HT29 colon; 98.2% in the experiment on SNB-75 CNS; 100% in the experiment on SNB-19 CNS; 87.3% with PC-3 prostate; 97% in the experiment with SK-MEL-5 melanoma. For the same compound, the growth is 89% in the experiment with UACC-62 melanoma; 98.1% in the experiment on LOX IMVI melanoma; 109% with SK-MEL-28 melanoma; 99.5% in the experiment with SK-MEL-2 melanoma; 96.1% in the experiment with EKVX NSCLC; 97.1% in the experiment on SN12C renal. Besides, the growth with UO-31 renal was 93.7%; in the experiment on TK-10 renal, 97.4%; with ACHN renal, 112%; with CAKI-1 renal, 66.5%; in the experiment on A498 renal, 90.9%; in the experiment with CCRF-CEM leukemia, 96.9%. Also, the growth in the experiment with MOLT-4 leukemia is 87.4%.
With `CCOc1cc(/C=C/C(=O)C(C(=O)/C=C/c2ccc(OC(=O)CNc3nc4ccccc4[nH]3)c(OCC)c2)C(=O)CNc2nc3ccccc3[nH]2)ccc1OC(=O)CNc1nc2ccccc2[nH]1`, the growth in the experiment with HCT-15 colon is -41% (active); in the experiment with HT29 colon, -100% (active); with SNB-75 CNS, -18.1% (active); with SNB-19 CNS, 25.1%; in the experiment with U251 CNS it was -61.5% (active); in the experiment with PC-3 prostate it was 3.12% (active). The growth in the experiment on SK-MEL-5 melanoma was -86.6% (active); with LOX IMVI melanoma it was -98.5% (active); with SK-MEL-28 melanoma, -29.6% (active); in the experiment on SK-MEL-2 melanoma, 13.2%; in the experiment on EKVX NSCLC, -3.49% (active); in the experiment with SN12C renal, -22.9% (active). Also, the growth with TK-10 renal was 31.8%; in the experiment with ACHN renal it was -45.6% (active); in the experiment with CAKI-1 renal, -12.2% (active); in the experiment with A498 renal it was -9.48% (active); in the experiment with MOLT-4 leukemia, -27.5% (active).
Regarding `COc1ccc(CCN2C(=O)CCC3=C2CCCC3=O)cc1OC`, the growth with HCT-15 colon is 97.6%; in the experiment with HT29 colon, 108%; in the experiment on SNB-75 CNS, 82.3%; with SNB-19 CNS, 100%; in the experiment with PC-3 prostate, 96.6%; with SK-MEL-5 melanoma, 99.1%. The growth in the experiment on UACC-62 melanoma was 105%; in the experiment with LOX IMVI melanoma, 98.8%; in the experiment with SK-MEL-28 melanoma, 108%; with SK-MEL-2 melanoma, 122%; in the experiment with SN12C renal, 101%; in the experiment with UO-31 renal, 81.8%. Besides, the growth in the experiment with TK-10 renal was 114%; with ACHN renal it was 100%; in the experiment with CAKI-1 renal, 109%; in the experiment with A498 renal, 103%; in the experiment with MOLT-4 leukemia it was 103%.
Turning to `O=C(N/N=C/c1cccc(O)c1O)c1ccccc1`, the growth was 22.7% with HCT-15 colon; 26.4% in the experiment on HT29 colon; 41% in the experiment on SNB-75 CNS; 35.7% in the experiment on SNB-19 CNS; 28.9% with PC-3 prostate; 0.968% (active) in the experiment on SK-MEL-5 melanoma. For the same compound, the growth in the experiment with UACC-62 melanoma is -9.23% (active); in the experiment with LOX IMVI melanoma, 7.69% (active); with SK-MEL-28 melanoma, 30.5%; with SK-MEL-2 melanoma, 54.5%; in the experiment with SN12C renal, 21.3%; with UO-31 renal, 4.38% (active). Moreover, the growth was 18.6% with TK-10 renal; 11.5% in the experiment on ACHN renal; -20.5% (active) with CAKI-1 renal; 81.1% in the experiment on A498 renal; 9.39% (active) in the experiment on MOLT-4 leukemia.
For `Cc1[nH]c(=O)[nH]c(=O)c1CCSSCCc1c(C)[nH]c(=O)[nH]c1=O`, the growth is 113% with HCT-15 colon; 99.2% in the experiment on HT29 colon; 97.1% in the experiment on SNB-75 CNS; 105% in the experiment with SNB-19 CNS; 99.6% in the experiment on PC-3 prostate; 103% in the experiment on SK-MEL-5 melanoma. The growth in the experiment with UACC-62 melanoma is 104%; in the experiment on LOX IMVI melanoma, 97.8%; in the experiment on SK-MEL-28 melanoma, 114%; with SK-MEL-2 melanoma, 102%; in the experiment with SN12C renal it was 104%; in the experiment with UO-31 renal it was 83.3%. In addition, the growth in the experiment with TK-10 renal was 101%; in the experiment on ACHN renal, 104%; with CAKI-1 renal, 97.1%; in the experiment with A498 renal it was 107%; in the experiment on MOLT-4 leukemia, 100%.
With `COc1cc(/C(Cl)=C/C=C/C(=O)c2c(C)[n+]([O-])c3ccc(Cl)cc3[n+]2[O-])cc(OC)c1OC`, the growth with HCT-15 colon is 11.5%; in the experiment with HT29 colon, 14.1%; with SNB-75 CNS it was 19.8%; in the experiment on SNB-19 CNS it was 51.2%; in the experiment on PC-3 prostate, 40%; with SK-MEL-5 melanoma, 14.2%. Besides, the growth is 21.2% in the experiment with UACC-62 melanoma; -18.3% (active) in the experiment on LOX IMVI melanoma; 33.5% in the experiment with SK-MEL-28 melanoma; 28.5% in the experiment on SK-MEL-2 melanoma; 89.3% with EKVX NSCLC; 31.9% in the experiment with SN12C renal. Besides, the growth in the experiment on UO-31 renal is 45.7%; with TK-10 renal, 71.6%; with ACHN renal it was 26.9%; with CAKI-1 renal it was 41.3%; in the experiment with A498 renal, 85.1%; with CCRF-CEM leukemia it was 8.02% (active). Also, in the experiment with MOLT-4 leukemia, the growth is 12.4%.
With `CCCCN=C(N)c1ccc(OCCSCCOc2ccc(C(N)=NCCCC)cc2)cc1`, the growth is 90.5% with HCT-15 colon; 44% in the experiment on HT29 colon; 65.7% in the experiment on SNB-75 CNS; 36.7% in the experiment on SNB-19 CNS; 44.4% in the experiment with PC-3 prostate; 22.6% with SK-MEL-5 melanoma. Further, the growth in the experiment with UACC-62 melanoma was 58.3%; with LOX IMVI melanoma it was 58.1%; in the experiment on SK-MEL-28 melanoma, 69.6%; with SK-MEL-2 melanoma it was 59.9%; with EKVX NSCLC, 36.8%; in the experiment with SN12C renal it was 26.3%. Besides, the growth is 93.5% in the experiment with UO-31 renal; 87% in the experiment on ACHN renal; 115% in the experiment with CAKI-1 renal; 57.4% in the experiment with A498 renal; 72.1% with CCRF-CEM leukemia; 67.8% with MOLT-4 leukemia.
As for `Cc1ccc2nc3c(n2c1)C(=O)C(=O)c1ccccc1-3`, the growth in the experiment on HCT-15 colon was -70.1% (active); with HT29 colon it was -39.1% (active); in the experiment on SNB-75 CNS it was -70.2% (active); in the experiment on SNB-19 CNS, -77.7% (active); in the experiment on PC-3 prostate, -24.5% (active); in the experiment on SK-MEL-5 melanoma, -95.9% (active). Moreover, the growth was -89% (active) in the experiment on UACC-62 melanoma; -72% (active) in the experiment on LOX IMVI melanoma; -86.4% (active) in the experiment on SK-MEL-28 melanoma; -55.6% (active) in the experiment on SK-MEL-2 melanoma; -89.6% (active) in the experiment with EKVX NSCLC; -71.7% (active) in the experiment on SN12C renal. In addition, the growth in the experiment with TK-10 renal was -62.4% (active); in the experiment with ACHN renal, -77.1% (active); in the experiment on CAKI-1 renal, -83% (active); with A498 renal, -96.4% (active); in the experiment with CCRF-CEM leukemia it was -12.8% (active); with MOLT-4 leukemia it was -70.8% (active).
